From PubChem
In the library only some 10% were active in any assay of this set; here they are far more common.
NIH3T3 tox – Cytotoxic Profiling in NIH 3T3 Cell Line of Diverse Libraries Using Quantitative High-Throughput Screening. Potency, µM (top dose mostly 96.7 µM), for inactives: at the top dose activity change, negative = cytotoxicity, usual class: inhibitors. NIH 3T3 viability, CellTiter-Glo ATP luminescence, 48-72 h. actives 4.3% (n = 94,000); further: on the % scale 0 is the no-effect control and ±100 the full control effect; nearly all actives have a fitted effect of over 55% in size
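NIH 3T3 cells at 400 cells/well received 23 nL of compound by pintool and were incubated 48 or 72 h at 37 °C. Viability was read as ATP-coupled CellTiter-Glo luminescence.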
GPT2 inhibitor – Primary qHTS assay for inhibitors of Glutamate pyruvate transaminase 2 (GPT2) | AID 1671188, 2021 | Potency, µM (doses to about 57.7 µM), inactives show at the top dose activity change, negative = inhibition, most hits filed as inhibitors | actives 0.25% (n = 100,000) | Recombinant GPT2, coupled pyruvate oxidase/HRP Amplex Red fluorescence; further: on the % scale 0 is the no-effect control and ±100 the full control effect; nearly all actives have a fitted effect of over 60% in size
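Recombinant GPT2 (10ng/uL) with 250uM a-KG and 2mM L-alanine, 30 min at room temperature, in HEPES pH 7.5 buffer. Pyruvate detected by pyruvate oxidase/HRP/Amplex Red fluorescence after 30 min in the dark; AOA (50uM) as positive control.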
FLuc inh-1 – Firefly luciferase inhibition profiling of diverse chemical library using quantitative high-throughput screening. Luciferin 4-monooxygenase (Photinus pyralis), P08659. purified P. pyralis luciferase, luminescence, biochemical. Potency, µM (highest dose often 115 µM), hits mostly inhibitors. actives 2.5% (n = 76,000). AID 1347043, 2019; further: on the % scale 0 is the no-effect control and ±100 the full control effect; nearly all actives have a fitted effect of over 65% in size
Target sequence (P08659 whole entry, looked up): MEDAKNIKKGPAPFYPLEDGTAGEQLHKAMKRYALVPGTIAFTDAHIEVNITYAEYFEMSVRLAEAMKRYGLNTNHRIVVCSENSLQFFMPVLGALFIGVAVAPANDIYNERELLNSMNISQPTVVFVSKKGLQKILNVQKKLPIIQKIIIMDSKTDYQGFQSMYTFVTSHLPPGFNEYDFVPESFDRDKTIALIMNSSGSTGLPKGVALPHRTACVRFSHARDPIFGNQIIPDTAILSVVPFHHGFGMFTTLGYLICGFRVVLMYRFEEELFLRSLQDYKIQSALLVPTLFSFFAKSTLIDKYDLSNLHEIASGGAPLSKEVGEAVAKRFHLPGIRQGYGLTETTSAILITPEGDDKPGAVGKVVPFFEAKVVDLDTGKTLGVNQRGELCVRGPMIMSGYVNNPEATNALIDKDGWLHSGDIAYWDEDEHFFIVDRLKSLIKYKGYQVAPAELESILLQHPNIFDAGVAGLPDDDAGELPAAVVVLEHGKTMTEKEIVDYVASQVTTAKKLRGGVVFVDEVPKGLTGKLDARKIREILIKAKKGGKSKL
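FLuc 10nM, D-luciferin 10uM, ATP 10uM, Mg acetate 10mM, Tris acetate pH 7.5, Tween/BSA; cpd qHTS; enzyme added last; CCD luminescence.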
NPR1 antag – Natriuretic polypeptide receptor (hNpr1) antagonism - Primary qHTS; Atrial natriuretic peptide receptor 1 (Homo sapiens), P16066; HEK293 hNpr1 GloSensor cGMP, ANP-stimulated luminescence; Potency, µM (highest dose often 46.3 µM), without a hit: at the highest dose activity change, negative = inhibition, most hits filed as inhibitors; actives 1.6% (n = 76,000); AID 1347048, 2019; calls by dose curve; further: on the % scale 0 is the no-effect control and ±100 the full control effect; nearly all actives have a fitted effect of over 60% in size
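Compound pre-incubated 30 min at room temperature on GloSensor-loaded HEK293 cells stably carrying hNpr1 and the pGS-40F cGMP biosensor. Stimulation uses hNppA at 0.1 nM final; luminescence is taken at baseline and 20 min post-agonist.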
HEK293 tox – Cytotoxic Profiling in HEK 293 Cell Line of Diverse Libraries Using Quantitative High-Throughput Screening. HEK 293 viability, ATP luminescence (CellTiter-Glo), 48-72 h. Potency, µM (titrated, usually from 115 µM), inactives show top-dose activity change, negative = cytotoxicity, most hits filed as inhibitors. actives 6.6% (n = 94,000). AID 1345083, 2018; further: on the % scale 0 is the no-effect control and ±100 the full control effect; nearly all actives have a fitted effect of over 60% in size
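CellTiter-Glo luminescence (cellular ATP) was read after 48 or 72 hr of compound exposure at 37 degree Celsius. Cells were HEK 293 plated at 250 cells/well.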
FLuc SDR -ATP – Firefly luciferase (FLuc-C-HiBiT) SDR gain of signal screen - without ATP; actives 7.8% (n = 1,300); shares compounds with FLuc inh-1; Purified FLuc-C-HiBiT, Nano-Glo HiBiT luminescence, no ATP; Potency, µM (series often up to 32.7 µM), for the others: top-dose activation (signal gain), hits mostly activators; further: nearly all actives have a fitted effect of over 55% in size
FLuc SDR ATP – Firefly luciferase (FLuc-C-HiBiT) SDR gain of signal screen - plus ATP. Potency, µM (titrated, usually from 32.7 µM), for inactives: at the highest dose activation (gain of signal), usual class: activators. actives 8.7% (n = 1,300). AID 1963319, 2024. purified FLuc-C-HiBiT + ATP, HiBiT complementation luminescence. shares compounds with FLuc inh-1;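 further: signal reports ligand binding via conformational change of the enzyme rather than luciferase catalysis; % of control where 0% means no effect; nearly all actives have a fitted effect of over 55% in size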
FLuc inh-2 – Firefly luciferase (FLuc-C-HiBiT) enzymatic inhibition screen - Functional assay; shares compounds with FLuc inh-1; AID 1963320, 2024; Potency, µM (top dose mostly 32.7 µM), for inactives: at the highest dose activity change, negative = inhibition, hits mostly inhibitors; actives 42% (n = 1,300); purified FLuc-C-HiBiT enzyme, luciferin luminescence; further: on the % scale 0 is the no-effect control and ±100 the full control effect; nearly all actives have a fitted effect of over 70% in size
An asterisk follows results filed as active; i = inactive; ? = inconclusive; . = no result given; [ ] = dose if it differs, or a comment. Unless noted, the call rests on the fitted dose curve; in most records, active means well fitted curve in the direction sought with a large enough effect; inconclusive means small, poorly fitted or top-dose-only effect, or another doubt; inactive means no such curve, though single readings can be large; an effect the other way counts as inactive or inconclusive. Potency means the concentration at half of the fitted maximal effect.

SMILES | NIH3T3 tox | GPT2 inhibitor | FLuc inh-1 | NPR1 antag | HEK293 tox | FLuc SDR -ATP | FLuc SDR ATP | FLuc inh-2
Cc1ccc(Nc2ccnc(N3CCN(C(=O)c4cccc(Cl)c4)CC3)n2)cc1 | ? | i | . | . | ? | . | . | .
O=C(Nc1ccc(-c2nc3ccccc3s2)c(O)c1)c1ccccc1F | . | . | . | . | . | 14% | 11% | -16%
COCC1CN(Cc2ccc(Br)cc2)CC12CCNCC2 (stereo not given) | ? | 5% | i | -10% | ? | . | . | .
CCCCNC(=O)c1cccc2c1CCN2C(=O)Nc1ccccc1 | -25% | i | 3.5µM* | ? | ? | 24% | 2µM* | 1.6µM*
CC(=O)c1cccc(NC(=O)c2nc3ccccc3n(C)c2=O)c1 | . | . | . | . | . | 4.4µM* | ? | 3.1µM*
CN(Cc1cnccn1)C(=O)c1csc2nc(-c3cccc(C(F)(F)F)c3)cn12 | ? | -19% | ? | 16% | ? | . | . | .
O=C(NCc1cc(F)ccc1F)C1CCN(C(=O)c2ncn3c2COC(c2ccccc2)C3)CC1 (stereo not given) | -7% | ? | 2.2µM* | -16% | -10% | 9% | ? | 3.1µM*
COc1ccc(C2(C(=O)N3CCCC(c4nc(CCOCC5CC5)no4)C3)CC2)cc1 (stereo not given) | -7% | i | i | -24% | ? | . | . | .
COC(=O)[C@@H]1C[C@H](NC(=O)c2ccc(Oc3ccccc3)cc2)CN1C | -22% | i | 14µM* | -1% | -26% | 16% | 12% | ?
Cc1ccc2nc(-c3ccc(NC(=O)c4ccccc4S(C)(=O)=O)cc3)sc2c1 | . | . | . | . | . | 13% | 13% | ?
Oc1cc(-c2nc3ccccc3s2)cc2c1OCCN(Cc1cn[nH]c1-c1ccc(Cl)cc1)C2 | . | . | . | . | . | 13% | 8% | -1%
COc1ccc(-c2nc3ccccc3s2)cc1NC(=O)c1ccccc1F | . | . | . | . | . | 15% | 7% | -16%
CCOc1cc2sc(N3CCC(C(=O)Nc4ccc(C(C)C)cc4)CC3)nc2cc1Br | . | . | . | . | . | 16% | ? | 7µM*
COc1ccc(-c2ccc3ncc(Nc4ccc5c(c4)OCO5)n3n2)cn1 | ? | ? | i | -13%[70.6 µM] | ? | . | . | .
COc1ccc2cc(-c3nc4ccc(C(=O)O)cc4[nH]3)c(=O)oc2c1 | . | . | . | . | . | 0.79µM* | 0.02µM* | 0.016µM*
COc1ccc(-n2nc3ccc(NC(=O)c4c(OC)cccc4OC)cc3n2)cc1 | . | . | . | . | . | 16% | 12% | -16%
COc1ccc(-c2cc3c(=O)n(CCNC(=O)c4ccco4)ccn3n2)cc1 | ? | -1% | 7.9µM* | -16% | ? | ? | ? | 9.9µM*
Cc1nn(-c2ccc(C(C)(C)C)cc2)c(C)c1[C@@H]1C=C[C@@H](NC(=O)CCCC(=O)O)C1 | ? | -24%[88.5 µM] | 22µM* | -11%[70.6 µM] | -24%[172 µM] | 25%[49.3 µM] | ? | ?
O=c1c2c3c(nn2ccn1Cc1cc(F)cc(F)c1)CCCC3 | ? | 2% | i | -3% | ? | . | . | .
O=C(COc1ccccc1)NC1CCCc2c1[nH]c1ccccc21 (stereo not given) | ? | -13% | i | -4% | ? | . | . | .
O=C1CCN(C(=O)[C@@H]2CCCN2C(=O)Nc2ccc3c(c2)OCCO3)CCCCCCN1 | -11% | i | i | 3% | i | . | . | .
Cn1nc2n(c1=O)CCN(S(=O)(=O)c1ccc3c(c1)CCCC3)CC2 | -4% | -9% | i | 0% | -10% | . | . | .
Oc1cc(-c2nc3ccccc3s2)cc2c1OCCN(Cc1cccn1-c1ccc(Cl)cn1)C2 | . | . | . | . | . | 16% | 13% | -10%
CC[C@H]1CN(S(=O)(=O)c2ccc(OC)cc2)CC[C@H]1CC(=O)N1CCC(C(=O)OC)CC1 | -19% | 2% | i | 1% | -9% | . | . | .
Cc1ccc2nc(-c3ccc(NC(=O)CSc4nnc(C)s4)cc3)sc2c1 | . | . | . | . | . | 16% | 15% | 0.62µM*
SMILES | NIH3T3 tox | GPT2 inhibitor | FLuc inh-1 | NPR1 antag | HEK293 tox | FLuc SDR -ATP | FLuc SDR ATP | FLuc inh-2
O=C(NCc1ccncc1)c1nc2c(o1)CCN(Cc1nccs1)CC2 | -22%[138 µM] | -21%[88.5 µM] | i | -16%[70.6 µM] | ? | . | . | .
COC(=O)c1ccccc1NC(=O)CCc1c(C)nc2cc(-c3ccc(Cl)cc3)nn2c1C | . | . | . | . | . | 9% | ? | ?
COc1ccc(Br)cc1C(=O)Nc1nc2ccc(F)cc2s1 | . | . | . | . | . | 16% | 11% | -8%
CN1C[C@@H](NS(=O)(=O)c2ccc(F)cc2)C[C@H]1c1nc(-c2cccnc2)no1 | -25%[174 µM] | 4%[88.5 µM] | i | 5%[70.6 µM] | -12%[172 µM] | . | . | .
CCOc1ccc2nc(N3CCN(C(=O)c4ccco4)CC3)sc2c1 | . | . | . | . | . | 24% | 15% | ?
O=C(NC1CCN(Cc2ccccc2)CC1)c1c(OCC2CC2)cc(=O)n2c1CCCCC2 | -4% | i | i | 2% | -1% | . | . | .
COc1ccc(-c2cc(N3CCC(NC(=O)Cc4ccc(Cl)cc4)CC3)n[nH]2)cc1 | ? | -14% | i | -25% | ? | . | . | .
CCOc1ccc2nc(NC(=O)c3ccccc3)sc2c1 | . | . | . | . | . | ? | ? | 0.88µM*
O=C1NCCCCCCN(C(=O)Nc2ccc3c(c2)OCCO3)[C@H]2CCC[C@@H]12 | -17% | 4% | 1.1µM* | ? | -9% | ? | ? | 3.5µM*
